Data taken from PubChem BioAssay AID1053124 (Broad Institute, 2014).
Entries with a potency or affinity are not part of this list. Calls of active or inactive are those of the source.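 How the source made its calls: active means cell killing whose fitted half-effect concentration is at most twice the top valid dose tested; inconclusive means flat curve with 30 to 70% killing, or a poor fit; inactive means effect in the rising direction, plus the rest.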

Assay: viability loss in A549 lung cells – cell-based, ATP luminescence, cherry-pick, set 2, cytotoxicity control, dose response (AID 1053124)
Details: ATP luminescence (CellTiter-Glo), 72 h; series mostly up to 26 µM

With CCn1c2ccccc2c(=O)c2ccccc21 as the compound, how does the outcome read?
Its outcome is “inactive”.

For CCOc1ccc2nc(NCCCNS(=O)(=O)c3ccc(C)cc3)c(C#N)cc2c1, which outcome is on record?
The outcome was “inactive”.

For N#C/C(=C\c1ccc(N2CCOCC2)o1)C(=O)NCCc1ccccc1, which outcome is on record?
The outcome was “inactive”.

With CCOC(=O)c1cc2c(=O)n3ccccc3nc2n(C(C)C)c1=NC(=O)c1ccco1 as the compound, how does the outcome read?
Its outcome is “inactive”.

For CSc1ccc(Cn2c(C)c(C(=O)NCc3cccc(Cl)c3)sc2=O)cc1, which outcome is on record?
Its outcome is “inactive”.

With Cc1ccc(S(=O)(=O)c2cc3c(=O)n4ccccc4nc3n(C)c2=N)cc1 as the compound, how does the outcome read?
The outcome was “inactive”.

With Nc1cccc2c1C(=O)N(c1ccccc1)C2=O as the compound, how does the outcome read?
Its outcome is “inactive”.

Which outcome does the source give for CCNc1nc2nc3ccc(C)cn3c(=O)c2cc1C(=O)NCC1CCCO1 (stereo not given) here?
The outcome was “inactive”.

With COCCN1C=C(C(=O)OC)C(c2ccc(Cl)cc2)C(C(=O)OC)=C1 as the compound, how does the outcome read?
Its outcome is “inactive”.

With Cc1nc2ccc(S(=O)(=O)Nc3ccc(-c4nc5cccnc5s4)cc3)cc2s1 as the compound, how does the outcome read?
Its outcome is “inactive”.

With COc1ccc(CCNC(=O)c2cc(S(=O)(=O)N3CCCCC3)c[nH]2)cc1OC as the compound, how does the outcome read?
Its outcome is “inactive”.

For Cc1cccn2c(=O)c3cc(C(N)=S)c(=N)n(CCCOC(C)C)c3nc12, which outcome is on record?
Its outcome is “inactive”.

For O=C(CCCn1c(=O)c2sccc2n(Cc2cc(=O)n3ccccc3n2)c1=O)NCc1ccco1, which outcome is on record?
The outcome was “inactive”.

For CCCOc1ccc(NC(=O)c2c(-c3ccccc3)noc2C)cc1, which outcome is on record?
The outcome was “inactive”.

With C=CCc1c(O)c(CC)cc2c(C)cc(=O)oc12 as the compound, how does the outcome read?
Its outcome is “inactive”.

Which outcome does the source give for Cc1ccc(O)c(NC(=S)NC(=O)COc2ccc(Br)cc2)c1 here?
The outcome was “inactive”.

Which outcome does the source give for Clc1ccccc1C1=CC(c2ccco2)n2ncnc2N1 (stereo not given) here?
The outcome was “inactive”.

With CCOc1ccccc1N=c1oc2cc(O)ccc2cc1C(=O)NCC1CCCO1 (stereo not given) as the compound, how does the outcome read?
The outcome was “inactive”.

Which outcome does the source give for Cc1ccc2c(c1)-c1c(cnn1CC(=O)Nc1ccccc1N1CCN(C)CC1)CO2 here?
The outcome was “inactive”.

Which outcome does the source give for CCOC(=O)c1cc2c(=O)n3ccccc3nc2n(Cc2ccc(Cl)cc2)c1=N here?
The outcome was “inactive”.

For O=C(NS(=O)(=O)c1ccc(Cl)s1)c1ccccc1, which outcome is on record?
Its outcome is “inactive”.

Which outcome does the source give for S=c1[nH]c2ccc(Cc3ccc4[nH]c(=S)[nH]c4c3)cc2[nH]1 here?
Its outcome is “inactive”.

For CCc1cccc(OC2OC(CO)C(O)C(O)C2NC(C)=O)c1 (stereo not given), which outcome is on record?
Its outcome is “inactive”.

For NC(=O)c1cc([N+](=O)[O-])ccc1NCc1cccnc1, which outcome is on record?
Its outcome is “inactive”.

Which outcome does the source give for CCOc1ccc(NC(=O)CN(C)C(=O)CCCNC(=O)c2ccc(Cl)cc2)cc1OCC here?
Its outcome is “inactive”.

With Cc1cc(-n2c(=O)c(C#N)cc3c(=O)n4ccccc4nc32)no1 as the compound, how does the outcome read?
The outcome was “inactive”.

Which outcome does the source give for COC(=O)C1=CN(CC2CCCO2)C=C(C(=O)OC)C1c1cccc(O)c1 (stereo not given) here?
Its outcome is “inactive”.

For C=CCn1c(=N)c(C#N)cc2c(=O)n3ccccc3nc21, which outcome is on record?
The outcome was “inactive”.

For COc1ccccc1C(=O)c1cc2ccc(O)cc2oc1=O, which outcome is on record?
The outcome was “inactive”.

Which outcome does the source give for Cc1c2c(n3c(nc4ccccc43)c1C#N)N(CCN1CCOCC1)CC2 here?
Its outcome is “inactive”.

For CC(C)OCCCn1c(=N)c(C(N)=S)cc2c(=O)n3ccccc3nc21, which outcome is on record?
The outcome was “inactive”.

For COc1ccc(S(=O)(=O)N2CCCC2CNC(=O)C(=O)NC2CCCC2)cc1 (stereo not given), which outcome is on record?
The outcome was “inactive”.

For CSc1ccc(Cl)c(C(=O)N2CCOc3ccccc32)c1, which outcome is on record?
The outcome was “inactive”.

With CCN(CC)c1ccc2cc(S(=O)(=O)c3ccc(Cl)cc3)c(=O)oc2c1 as the compound, how does the outcome read?
The outcome was “inactive”.

With Cc1nc(CCNC(=O)Cc2ccc(Cl)cc2)cs1 as the compound, how does the outcome read?
The outcome was “inactive”.

For CCc1nnc(NC(=O)c2ccc(-c3ccccc3F)o2)s1, which outcome is on record?
The outcome was “inactive”.

For CCOCCCNc1nc2nc3ccc(C)cn3c(=O)c2cc1C(=O)NCC1CCCO1 (stereo not given), which outcome is on record?
Its outcome is “inactive”.

With Clc1cccc(CN2CCN(Cc3nc(CCc4ccccc4)no3)CC2)c1 as the compound, how does the outcome read?
Its outcome is “inactive”.

For CCN(CC)CCCNc1nc(C)cc(COC)c1C#N, which outcome is on record?
The outcome was “inactive”.

Which outcome does the source give for COC(=O)C1=CN(C)C=C(C(=O)OC)C1c1ccccc1Cl here?
The outcome was “inactive”.
